According to PubChem BioAssay (NCI):
The panel holds about 79,000 compounds, 15% with a hit somewhere; the sample as a whole holds those more often. Unmarked numbers belong to inactive results. Active and inactive are the calls of the source. No stated cut-off is given here; in the data, active means growth inhibition above about 70%; inactive means the rest.

Columns and labels:
[1] = NCI Yeast Anticancer Drug Screen. Data for the rad50 strain (AID 155);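 further: 0% = growth of vehicle-only cultures of the same strain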; details: S. cerevisiae rad50 strain growth inhibition; at 50.0 µM; hits give high values
Method in brief: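 Relative growth inhibition (compound vs vehicle) was measured in yeast with a defined repair-gene alteration.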

[2] = NCI Yeast Anticancer Drug Screen. Data for the mec2-1 strain (AID 157); details: S. cerevisiae mec2-1 strain, at 50.0 µM, hits give high values
Method in brief: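 Yeast mec2-1 mutant treated with compound. Readout: growth inhibition vs vehicle controls.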

[3] = NCI Yeast Anticancer Drug Screen. Data for the sgs1 mgt1 strain (AID 161);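 further: 0% = growth of cultures given vehicle only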; details: S. cerevisiae sgs1 mgt1 strain, at 50.0 µM, hits give high values
Method in brief: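 Mutant yeast exposed to compound; growth scored against vehicle-only wells.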

[4] = NCI Yeast Anticancer Drug Screen. Data for the cln2 rad14 strain (AID 165);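 further: 0% = growth equal to vehicle treated cultures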; details: S. cerevisiae cln2 rad14 strain, at 50.0 µM, hits give high values
Method in brief: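 cln2 rad14 yeast strain; compound exposure; growth inhibition read vs vehicle controls.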

[5] = NCI Yeast Anticancer Drug Screen. Data for the bub3 strain (AID 167); details: S. cerevisiae bub3 mutant strain, at 50.0 µM, hits give high values
Method in brief: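 Screening used yeast with an engineered genetic alteration affecting cell cycle control. Compound-exposed cultures were compared with vehicle cultures, and reduced growth was taken as inhibition.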

[6] = NCI Yeast Anticancer Drug Screen. Data for the mlh1 rad18 strain (AID 175); details: S. cerevisiae mlh1 rad18 strain growth inhibition; at 50.0 µM; hits give high values
Method in brief: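 Yeast w/ defined DNA-repair lesions; compound exposure; growth vs vehicle controls → % inhibition.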

| Structure (SMILES) | growth inhibition [1] | growth inhibition [2] | growth inhibition [3] | growth inhibition [4] | growth inhibition [5] | growth inhibition [6] |
| --- | --- | --- | --- | --- | --- | --- |
| c1ccc2nc3c(nc2c1)sc1nc2ccccc2n13 | 9.65% | 3.4% | -11.9% | 10.9% | 8.3% | 17.1% |
| CN1CCCC1c1cccnc1.O=C(O)c1ccccc1O.O=C([O-])c1ccccc1[OH2+].O=C([O-])c1ccccc1[OH2+].[Mn+2] (configuration not stated) | -3.05% | -0.4% | -24.7% | -30.7% | -29% | 4.15% |
| O=C1C(=S)Nc2cccc(F)c21 | 38% | 45% | 33.2% | -3.65% | 43.7% | 33% |
| C[CH2][Sn]([CH2]C)([O]C(=O)c1ccc(OC)c(OC)c1OC)[O]C(=O)c1ccc(OC)c(OC)c1OC | 41.5% | 27.6% | 24.6% | 28.3% | 19.4% | 24.8% |
| O=C(/C=C/c1ccccc1)c1ccc(Oc2ccccc2)cc1 | -13.2% | -12.8% | -12.9% | -39.5% | 7.5% | -14.8% |
| COC(=O)C(CC12CC3CC(CC(C3)C1)C2)NC(=O)C(N)CC(=O)O (configuration not stated) | -42.9% | -30.4% | -23.8% | 15.9% | 14.7% | -24.4% |
| Ic1cc2c(cc1CNCc1ccccc1)OCO2 | 11.7% | -19.6% | 26.7% | -56.4% | 2.6% | 7.2% |
| COc1ccc2nc3cc(Cl)ccc3c(NC(C)CCCN(C)C)c2n1 (configuration not stated) | 44.8% | 42.8% | 64.2% | 31.2% | 46.3% | 65% |
| O=C1NC(=S)NC(=O)C1=Cc1ccccc1OCc1ccccc1 | -19.4% | -16.1% | -0.55% | -50.6% | 1.6% | -16.6% |
| CCCCCCCCSC#N | 7.95% | -11% | -3.6% | 23.9% | 2% | -1.4% |
| Cc1cc(C(=O)O)c(C(=O)O)c(=O)[nH]1 | 0.6% | 5.8% | 0.3% | 7.1% | -1.05% | -13.9% |
| CCNC(=O)C(C(=O)O)c1ccccc1 (configuration not stated) | 1.8% | -5.55% | 5.15% | -21.1% | -13.9% | 5.2% |
| O=C1/C(=C/c2ccc(Cl)c(Cl)c2)CCC/C1=C\c1ccc(Cl)c(Cl)c1 | 30.4% | -5.85% | 2.7% | 2.95% | -3.7% | 1.2% |
| CCC1(CC)C(=O)N(C(=O)c2ccccc2)N(C(=O)c2ccc(Cl)cc2)C1=O | 20.9% | 18.7% | 34.5% | 32.5% | 46.8% | -79.8% |
| CCO/C=C1/N=C(c2cc([N+](=O)[O-])cc([N+](=O)[O-])c2C)OC1=O | 10.6% | 6.85% | -6.45% | -58.2% | -35% | 15.1% |
| C=C(CC(=O)NN)C(=O)NN | -4.75% | 12.3% | -24.2% | -3.1% | -22.5% | 1.25% |
| OC(CC1=NCCS1)(c1ccccc1)c1ccccc1 | 98% (active) | 98.8% (active) | 96.8% (active) | 98.1% (active) | 98.2% (active) | 98.2% (active) |
| CCC1(CC)C(=O)N(C(=O)c2ccc(C)cc2)N(C(=O)c2ccc(C)cc2)C1=O | 3.65% | -6.1% | 14.6% | 18.1% | 2.8% | -17.3% |
| CSC1C(=O)Nc2ccccc21 (configuration not stated) | -8.5% | -17.6% | 4.1% | -13.1% | -34.5% | -3% |
| O=C(O)c1cccc(C(=O)c2ccccc2)c1 | 5.55% | 6.15% | 20.4% | 4.4% | -11.7% | 0.7% |
| CN(C)c1ccc(/C=C2\Cc3ccccc3C2=O)cc1Br | 19.6% | -8% | 1.45% | 0.95% | -8.55% | 12.4% |

| Structure (SMILES) | growth inhibition [1] | growth inhibition [2] | growth inhibition [3] | growth inhibition [4] | growth inhibition [5] | growth inhibition [6] |
| --- | --- | --- | --- | --- | --- | --- |
| O=C1C(OCc2ccccc2)=C(OCc2ccccc2)C(=O)c2ccccc21 | 14.2% | 3.1% | 31.6% | 10.2% | -30.1% | 36.3% |
| Cc1nc(C)c(CC#N)s1 | -9.25% | -10% | -1.75% | -15.1% | -2% | 13.7% |
| O=c1cc(-c2ccc(F)cc2)oc2ccccc12 | 40% | -7.45% | -9.05% | 0.95% | 13.7% | 30.4% |
| COc1ccc(NC(=O)C2C(=O)N(c3ccc(OC)cc3)C(=O)/C2=N\N)cc1 (configuration not stated) | 11.6% | -19.4% | -2.9% | -57.6% | 19.4% | 3.35% |
| Nc1nc(N)c(N=Nc2ccc(Cl)cc2)c(=O)[nH]1 | 19.9% | -20.6% | -26.1% | 23.1% | 5.35% | 13.7% |
| CCCCCCCCCCCCNC(=O)c1ccccc1O | 13.2% | 23.6% | 17.9% | 20.8% | 10.6% | 35.8% |
| Cc1cccc(Cc2ccccc2C(=O)c2ccccc2)c1C | 5.75% | -6.75% | -5.5% | -19.2% | 7.4% | -17.1% |
| CC(=O)c1c(C)cc2cccc(OC3OC(CO)C(O)C(O)C3O)c2c1O (configuration not stated) (tested in a mixture with another compound) | 9.1% | 8.2% | -18.6% | 0% | -7.25% | -56.3% |
| O=C(O)CN1CCSc2ccccc2CN(CC(=O)O)CCSc2ccccc2C1 | 4.5% | 3.1% | -2.6% | -32% | 12.7% | -8% |
| CCOc1c(Cl)cc(Cl)cc1C(c1ccc(Cl)cc1S(=O)(=O)O)c1cc(Cl)cc(Cl)c1OCC | 99.2% (active) | 99.3% (active) | 99.6% (active) | 98% (active) | 99% (active) | 99.2% (active) |
| Cc1ccnc2c1NC(=O)c1cccnc1N2C1CC1 | 2.35% | -1.95% | -8.6% | -9.35% | 6% | 20.8% |
| Nc1nc(N)nc(CCC(Br)(Br)Br)n1 | 26.6% | 4.75% | 30.8% | 19.9% | 21.9% | 11.1% |
| CC(=O)Oc1cccc2ccccc12 | -23.4% | -25.5% | 1% | -109% | -36.8% | -5.65% |
| O=c1sc2ncccc2n1-c1ccc([N+](=O)[O-])cn1 | -3.4% | 10.4% | 3.15% | -18.4% | 11.9% | -6.55% |
| CC1CC(C)OC2(CCCC2)O1 (configuration not stated) | 8.45% | -8.05% | 2.2% | -12.8% | 4.05% | -5.3% |
| NC1=NN(c2ccccc2)C(=O)C1C(=O)C(=O)Nc1ccc(Cl)c(Cl)c1 (configuration not stated) | -6.4% | -23.8% | 11.8% | 0.15% | 12.2% | -6.2% |
| O=[N+]([O-])c1cccc(C2=NOC3CCCC23)c1 (configuration not stated) | 17.6% | -7.6% | 15.2% | 13.8% | -8.3% | 16.9% |
| O=[N+]([O-])c1ccc(Br)cc1 | -6.5% | -14.2% | 17.7% | 16.2% | -2.3% | 19.2% |
| O=C(c1cccc(C(=O)N(c2ccccc2)c2ccccc2)n1)N(c1ccccc1)c1ccccc1 | -47.5% | -11.2% | -32.1% | 15.6% | -11.8% | -1.8% |
| O=C(O)c1ccc2c(Cl)ccc3c2c1CC3 | 11.7% | -0.8% | 9.05% | -32.5% | -26.2% | 21.5% |
| O=C(O)c1cc(=O)c2ccccc2[nH]1 | 4.45% | 8.4% | 1.35% | 6.5% | 8.2% | 17.9% |
